From PubChem BioAssay
HEK293 tox: cytotoxic compounds in HEK 293 cells; HEK 293 viability, ATP luminescence (CellTiter-Glo), 48-72 h; Potency, µM (top dose mostly 115 µM), without a hit: at the top dose activity change, negative = cytotoxicity, actives largely listed as inhibitors; 6.6% of 94,000 active; AID 1345083; also: % is scaled to controls: 0 for no effect and ±100 for the full control effect; nearly all actives have a fitted effect of over 60% in size
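CellTiter-Glo luminescence (cellular ATP) was read after 48 or 72 hr of compound exposure at 37 degree Celsius. Cells were HEK 293 plated at 250 cells/well.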
FLuc inh-1: blocks purified firefly luciferase enzyme activity; purified P. pyralis luciferase, luminescence, biochemical; Potency, µM (doses to about 115 µM), actives largely listed as inhibitors; 2.5% of 76,000 active; AID 1347043; P08659; also: % is scaled to controls: 0 for no effect and ±100 for the full control effect; nearly all actives have a fitted effect of over 65% in size
Target sequence (P08659 whole entry, looked up): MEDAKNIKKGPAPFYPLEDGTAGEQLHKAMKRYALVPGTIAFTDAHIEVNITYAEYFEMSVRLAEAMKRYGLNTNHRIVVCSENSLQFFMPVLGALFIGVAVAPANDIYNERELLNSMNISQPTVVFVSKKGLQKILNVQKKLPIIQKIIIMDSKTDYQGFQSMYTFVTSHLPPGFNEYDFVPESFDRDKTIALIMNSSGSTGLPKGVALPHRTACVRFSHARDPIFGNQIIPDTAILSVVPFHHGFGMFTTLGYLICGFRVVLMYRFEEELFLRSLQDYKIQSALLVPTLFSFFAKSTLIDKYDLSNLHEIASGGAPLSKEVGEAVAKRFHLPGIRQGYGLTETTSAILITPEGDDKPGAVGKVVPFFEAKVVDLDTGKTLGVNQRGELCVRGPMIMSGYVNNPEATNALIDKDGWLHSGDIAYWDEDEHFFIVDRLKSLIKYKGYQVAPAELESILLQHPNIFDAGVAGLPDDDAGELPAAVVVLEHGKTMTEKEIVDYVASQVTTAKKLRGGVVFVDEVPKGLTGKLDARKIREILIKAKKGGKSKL
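Biochemical qHTS: compound (6-point titration) added to 10uM D-luciferin plus 10uM ATP in Tris acetate pH 7.5 buffer with Mg, Tween-20 and BSA, then purified enzyme at 10nM; light output imaged.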
NIH3T3 tox: NIH 3T3 cell cytotoxicity; NIH 3T3 viability, CellTiter-Glo ATP luminescence, 48-72 h; 4.3% of 94,000 active; Potency, µM (series often up to 96.7 µM), inactives show at the highest dose activity change, negative = cytotoxicity, most hits filed as inhibitors; also: % is scaled to controls: 0 for no effect and ±100 for the full control effect; nearly all actives have a fitted effect of over 55% in size
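Cells were seeded at 400 per well, treated with pin-transferred compound, and kept 48 or 72 hr at 37 °C before CellTiter-Glo addition and luminescence imaging of cellular ATP.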
hNpr1 antagonist: antagonists of human natriuretic peptide receptor Npr1; 1.6% of 76,000 active; HEK293 hNpr1 GloSensor cGMP, ANP-stimulated luminescence; Potency, µM (doses to about 46.3 µM), for inactives: at the highest dose activity change, negative = inhibition, most hits filed as inhibitors; calls by dose curve; also: % is scaled to controls: 0 for no effect and ±100 for the full control effect; nearly all actives have a fitted effect of over 60% in size
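Compound pre-incubated 30 min at room temperature on GloSensor-loaded HEK293 cells stably carrying hNpr1 and the pGS-40F cGMP biosensor. Stimulation uses hNppA at 0.1 nM final; luminescence is taken at baseline and 20 min post-agonist.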
FLuc SDR no ATP: binders stabilizing firefly luciferase, without ATP; 7.8% of 1,300 active; Potency, µM (highest dose often 32.7 µM), inactives show at the top dose activation (signal gain), usual class: activators; shares compounds with FLuc inh-1; Purified FLuc-C-HiBiT, Nano-Glo HiBiT luminescence, no ATP; also: nearly all actives have a fitted effect of over 55% in size
FLuc SDR ATP: stabilizes firefly luciferase with ATP present | shares compounds with FLuc inh-1 | 8.7% of 1,300 active | Potency, µM (highest dose often 32.7 µM), for inactives: at the highest dose activation (gain of signal), most hits filed as activators | purified FLuc-C-HiBiT + ATP, HiBiT complementation luminescence;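 also: signal reports ligand binding via conformational change of the enzyme rather than luciferase catalysis; % of control where 0% means no effect; nearly all actives have a fitted effect of over 55% in size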
FLuc inh-2: firefly luciferase enzyme inhibition. shares compounds with FLuc inh-1. purified FLuc-C-HiBiT enzyme, luciferin luminescence. Potency, µM (titrated, usually from 32.7 µM), for the others: at the highest dose activity change, negative = inhibition, most hits filed as inhibitors. 42% of 1,300 active; also: % is scaled to controls: 0 for no effect and ±100 for the full control effect; nearly all actives have a fitted effect of over 70% in size
Active calls of the source: *; ! = a repeat was not active; [ ] = another dose, or the depositor's remark. Rows were chosen to be rich in hits. Some 11% of all compounds tested hit in one or more screens of this group. Unless noted, calls follow the shape of the dose curve; as a rule, active = well fitted curve in the direction sought with a large enough effect; inconclusive = small, poorly fitted or top-dose-only effect, or another doubt; inactive = no such curve, though single readings can be large; an effect the other way counts as inactive or inconclusive. Potency is read from the fitted curve at half-maximal effect.

`CC(=O)N1CCNc2cc(-c3cccc(N4CCOCC4)c3)ncc2C1` gave FLuc SDR no ATP 24%[49.3 µM], FLuc SDR ATP 17%[49.3 µM] and FLuc inh-2 inconclusive.
O=C1Nc2ccc(-c3ccccc3F)cc2C(=O)N2CCN(C(=O)c3ccccc3)C[C@H]12 was read as HEK293 tox inconclusive, FLuc inh-1 inactive, NIH3T3 tox inconclusive and hNpr1 antagonist -2%[70.6 µM].
For O=C1[C@@H]2C[C@@H](CN2C2CCOCC2)Oc2ccccc2N1Cc1ccc(OC(F)(F)F)cc1 the results were HEK293 tox inconclusive, FLuc inh-1 inactive, NIH3T3 tox inconclusive and hNpr1 antagonist -5%.
`Cc1csc(NC(=O)c2nc3c(o2)CCN(Cc2cccc(F)c2)CC3)n1` gave HEK293 tox 50µM*, FLuc inh-1 2.8µM*, NIH3T3 tox inconclusive, hNpr1 antagonist -25%[70.6 µM], FLuc SDR no ATP 31%[49.3 µM], FLuc SDR ATP inconclusive and FLuc inh-2 14µM*.
Screening CCCOc1cccc(C(=O)Nc2ccc(-c3nc4ccccc4s3)c(Cl)c2)c1 returned FLuc SDR no ATP 9%, FLuc SDR ATP 9% and FLuc inh-2 inconclusive.
O=C(NC1CCCC1)N1CCCC(c2nn(-c3ccccn3)c(=O)[nH]2)C1 (stereo not given) was read as HEK293 tox inactive and NIH3T3 tox -4%.
c1ccc(Nc2cc3c(cn2)CN(CC2CCOC2)CCN3)cc1 (stereo not given) was read as FLuc SDR no ATP 17%[49.3 µM], FLuc SDR ATP 11%[49.3 µM] and FLuc inh-2 inconclusive.
Cc1ccncc1C(=O)N1CCC(N2CC3(CCCCC3)C2c2ccncc2)CC1 (stereo not given) was read as HEK293 tox -21% and NIH3T3 tox -17%.
`Cc1c(NS(C)(=O)=O)cccc1-c1nc2ccccc2s1` gave FLuc SDR no ATP 29%, FLuc SDR ATP 21% and FLuc inh-2 inconclusive.
For O=C(NCc1ccccc1)C1CCCN1C(=O)c1cccc(-c2cccnc2)c1 (stereo not given) the results were HEK293 tox -4% and NIH3T3 tox -8%.
For COc1ccccc1OC(C)C(=O)Nc1cccc(-c2nc3ccccc3s2)c1 (stereo not given) the results were FLuc SDR no ATP 10%, FLuc SDR ATP 7% and FLuc inh-2 inconclusive.
`O=C(c1ccoc1)N1CCC2(CC1)CC(N(Cc1ccc(F)cc1)C1CC1)CCO2` (stereo not given) gave HEK293 tox inconclusive, FLuc inh-1 inactive, NIH3T3 tox -20% and hNpr1 antagonist -17%.
For Cc1ccc2nc(-c3ccc(N)cc3)sc2c1S(=O)(=O)O the results were FLuc SDR no ATP inconclusive, FLuc SDR ATP inconclusive and FLuc inh-2 2.5µM*.
For Cc1cccc(NC(=O)c2c(N)sc3c2CCC(C)C3)c1 (stereo not given) the results were FLuc SDR no ATP 8%, FLuc SDR ATP 7% and FLuc inh-2 inconclusive.
`O=C(NCCc1ccccc1)C1CCN(C(=O)c2ncn3c2COC(c2ccc(Cl)cc2)C3)CC1` (stereo not given) gave HEK293 tox -7%, FLuc inh-1 inconclusive, NIH3T3 tox 4% and hNpr1 antagonist -2%.
Screening COc1ncccc1C(=O)N1CCc2onc(-c3cccc4ccccc34)c2C1 returned HEK293 tox inconclusive, FLuc inh-1 inactive, NIH3T3 tox -24% and hNpr1 antagonist 5%.
For Cc1cc(C)cc(C(=O)NCCn2ccn3nc(-c4ccc(C)cc4C)cc3c2=O)c1 the results were HEK293 tox inconclusive, FLuc inh-1 2.8µM*, NIH3T3 tox inconclusive, hNpr1 antagonist -22%, FLuc SDR no ATP 22%, FLuc SDR ATP 14% and FLuc inh-2 7µM*.
For NC(=O)COC(=O)c1ccccc1-c1nc2ccccc2s1 the results were FLuc SDR no ATP 12%, FLuc SDR ATP 8% and FLuc inh-2 -5%.
Screening Cc1ccc(C(=O)N2CCCN(c3ccnc4ccnn34)CC2)cc1 returned HEK293 tox inconclusive and NIH3T3 tox -23%.
`COc1ccc(-c2nc3ccccc3s2)cc1NC(=O)c1cccc(F)c1` gave FLuc SDR no ATP 9%, FLuc SDR ATP 8% and FLuc inh-2 -12%.
Screening COc1ccc(C(=O)NCCn2ccn3nc(-c4ccc(C)cc4C)cc3c2=O)c(C)c1 returned HEK293 tox inconclusive, FLuc inh-1 3.5µM*, NIH3T3 tox inconclusive, hNpr1 antagonist inconclusive, FLuc SDR no ATP 24%, FLuc SDR ATP 15% and FLuc inh-2 5µM*.
`CCNc1cc(N2CCC(CCC(=O)O)CC2)ncn1` gave HEK293 tox 11%, FLuc inh-1 32µM*, NIH3T3 tox -8%, hNpr1 antagonist 0%, FLuc SDR no ATP 13%, FLuc SDR ATP 9.9µM* and FLuc inh-2 5.6µM*.
O=C(N[C@H]1C[C@@H]2C(=O)N[C@H]3CCN(C(=O)C4CCCC4)[C@@H]3C(=O)N2C1)c1ccc(F)c(Cl)c1 was read as HEK293 tox -9%, FLuc inh-1 inactive, NIH3T3 tox 2% and hNpr1 antagonist 7%.
Cc1nc2ccc(-c3nc(C4CCOC4)no3)cc2s1 (stereo not given) was read as HEK293 tox inconclusive, FLuc inh-1 2µM*, NIH3T3 tox inconclusive, hNpr1 antagonist inconclusive, FLuc SDR no ATP 25%, FLuc SDR ATP inconclusive and FLuc inh-2 11µM*.
For Cc1noc2c(-c3cccnc3NC3CCC(O)CC3)cc(-c3ccccc3)nc12 (stereo not given) the results were HEK293 tox inconclusive, FLuc inh-1 inactive, NIH3T3 tox inconclusive and hNpr1 antagonist 3%[70.6 µM].
CCNC(=O)C(C)(C)Oc1nn(Cc2cccc(Cl)c2)c2ccccc12 was read as HEK293 tox inconclusive, FLuc inh-1 inactive, NIH3T3 tox inconclusive and hNpr1 antagonist -19%[70.6 µM].
c1cncc(Nc2cc3c(cn2)CN(Cc2cccs2)CCN3)c1 was read as HEK293 tox inconclusive, FLuc inh-1 inconclusive, NIH3T3 tox inconclusive and hNpr1 antagonist 2%[70.6 µM].
Screening CCN(CC)Cc1ccc2c(c1)CN(C(=O)COCCOC)CCO2 returned HEK293 tox inactive and NIH3T3 tox -1%.
